In PubChem BioAssay AID493014 (National Center for Advancing Translational Sciences (NCATS), 2011):
Hit rate of the full screen: of about 340,000 compounds, about 170 (0.05%) were called active. Not shown: some 26% with an inconclusive outcome. Calls come from the whole dose curve; as a rule, active = well fitted inhibition curve with a large enough effect in the signal ratio, with a control signal flat (not every such curve was filed as active); inconclusive = small, poorly fitted or top-dose-only effect, or effect the other way, or a change in a side signal; inactive = flat fitted curve, though single readings scatter; the % refers to the signal ratio. For the sample, actives were picked, then their nearest neighbours and some compounds at random.

Assay: qHTS Assay to Find Inhibitors of Chronic Active B-Cell Receptor Signaling
Settings: ABC-DLBCL IkBa-CBG/CBR reporter, luminescence ratio, 4 h; series mostly up to 46.1 µM; activity change, negative = inhibition: at the top concentration
Source text: NIH Molecular Libraries Probe Production Network [MLPCN] NIH Chemical Genomics Center [NCGC] MLPCN Grant: 1 R03 DA031086-01A1 PI Name: Dr. R. Eric Davis NCGC Assay Overview: Diffuse large B-cell lymphoma (DLBCL) is the most common category of non-Hodgkin lymphoma, with ~20,000 new cases per year in the United States. DLBCL should be regarded as a collection of different neoplasms. Microarray gene expression analysis has defined two principal types of DLBCL, named for their similarity to normal B cell stages or activation states: a germinal center B-cell (GCB) type, and an activated B-cell (ABC) type. In ABC-DLBCL, a constitutive high-level activity of the NF-kappaB family of transcription factors has been observed (1) and NF-kappaB target genes are more highly expressed in ABC primary tumors than in GCB tumors. Functional studies have shown a constitutive high-level activity of the IkappaB (inhibitor of kappa-B) kinase (IKK) complex. […] Further analysis of DLBCL primary tumors for NF-kappaB target gene expression imply that although CARD11 is required for constitutive IKK activity in all ABC-DLBCL lines, mutations in CARD11 may be the root cause of IKK activation only in lines or tumors with such mutations. In other words, CARD11 mutations may explain NF-kappaB activation in only 10% of ABC-DLBCL cases. […] This process has been termed 'chronic active BCR signaling' (CABS). The goal of this screen is to find small-molecule inhibitors of the CABS pathway found in ABC-DLBCL lines using a cell-based assay that measures IkappaBalpa stability, which has already been extensively validated in the OCI-Ly3 line (PubChem AID:445; REF: 4). […] The assay uses green (CBG68) and red (CBR) emitting beetle luciferases [Chroma-GloTM developed by Promega Corp.] where the green luciferase is fused to IkappaBalpha and the red luciferase is present in its native state. Both luciferase genes are stably present in the TMD8 human ABC DLBCL cell line, but their expression is under the control of tetracycline-inducible promoters. Following the addition of doxycycline to induce expression of the luciferases, the green luminescence in control cultures rises only slowly because the CBG fusion partner IkappaBalpha is targeted by IKK activity for rapid degradation. In contrast, green luminescence rises rapidly in the presence of proteasome inhibitors or IKK inhibitors. The rise in red luminescence of CBR is not affected by proteasome or IKK inhibitors, and serves as normalization for cell number and nonspecific effects. Compounds were screened as a concentration-titration series that ranged from 46 uM to 3 nM.
NCGC Assay Protocol Summary: Cells were seeded in 1536-well plates at 5000 cells/4uL in IMDM medium containing 0.5% FBS, w/o phenol red, 1% penicillin/streptomycin. Then, 23 nL of compounds or DMSO were delivered to each well using a pin tool. One uL 20ng/ml doxycycline was then dispensed into white solid 1536-well plates and the plates were incubated at 37C/5% C02 in a cell incubator for 4 hrs. Then 4 uL luminescent substrate mix (in-house prepared: 150 mM Tris-Cl, pH 7.6, 3 mM MgCl2, 1% Triton X-100, 5 mM DTT, 0.2 mM CoA, 0.15 mM ATP, 5 mM D-luciferin, final concentrations) was added to each well. The plate was incubated at r.t. for 10-15 min. The plates were measured on a ViewLux plate reader for green luminescence (540/20 nm filter) and red luminescence (618/8 nm filter). The green and red luminescent signals were corrected for red and green luminescence filter overlap using previously determined filter calibration constants (determined using the procedure outlined in the Promega Technical Manual; REF 4). The %Activity was determined from the ratio of corrected green/red luminescent values. MG132 were used as control. […] Red luminescent %Activity was normalized to the difference between red luminesence in basal cells (0%Activity) and zero luminescence (-100% Activity). […]

Activity change, negative = inhibition, inactive:
CCCCN(CC(=O)Nc1cccc(S(=O)(=O)N2CCCC2)c1)Cc1nc2ccccc2c(=O)[nH]1 1.54%, O=S(=O)(NCCCCCCNS(=O)(=O)c1c(F)cccc1F)c1ccc2c(c1)OCCO2 -1.56%, CCN(c1ccccc1)S(=O)(=O)c1cccc(C(=O)NCc2ccccc2CN2CCOCC2)c1 -2.52%, C=CC[C@@H](CC(=O)N[C@H](CO)Cc1ccccc1)C(=O)N[C@H](C)COC(=O)[C@@H](CC=C)Cc1ccc(F)cc1 -1.93%, O=S(=O)(NC1CCN(S(=O)(=O)c2ccc3c(c2)OCCO3)CC1)c1c(F)cccc1F -0.418%, COC(=O)[C@]1(Cc2ccccc2)N[C@H](CN(C)S(=O)(=O)c2ccc(OC(F)(F)F)cc2)[C@@H]2C(=O)N(C)C(=O)[C@@H]21 -0.118%, Nc1ccc(Nc2cc(O)c3ncccc3c2)cc1 7.2%, Cc1ccc(NS(=O)(=O)c2ccc(C(C)C)cc2)cc1S(=O)(=O)N1CCOCC1 0.449%, CCN(C[C@H]1N[C@@](Cc2ccccc2)(C(=O)OC)[C@H]2C(=O)N(Cc3ccccc3)C(=O)[C@@H]12)C(=O)c1ccc(C)cc1 1.12%, O=C1C=CN2CCCC2CC1 (stereo not drawn) 0.786%, COc1cccc(NC(=O)COC(=O)c2ccc3ccccc3n2)c1 -6.77%, CCOC(=O)C1CCCN(C(=O)CSc2nnc3nc(C)cc(C)n23)C1 (stereo not drawn) -0.755%, COc1cccc(C2=CC(=O)C[C@H](c3ccc(OC)c(OC)c3)C2)c1 -0.376%, CN(C)C(=O)COC(=O)c1cccc(S(=O)(=O)N2CC3(C)CC2CC(C)(C)C3)c1 (stereo not drawn) -0.764%, Cc1ccc(-n2ncc3c2CC(C)(C)CC3NC(=O)Cc2c(C)noc2C)cc1 (stereo not drawn) 0.651%, COC(=O)[C@]1(CC(C)C)N[C@H](c2ccc(SC3CCCCC3)cc2)[C@@H]2C(=O)N(C)C(=O)[C@@H]21 1.05%, O=C1COc2ccc(C(=O)CSc3ccc(Br)cc3)cc2N1 2.41%, Cc1ccc(N2CC(C(=O)N3CCC4(CC3)CC(=O)c3ccccc3O4)CC2=O)cc1C (stereo not drawn) -3.76%, CC(=O)Nc1ccc(S(=O)(=O)NCCC(=O)N2CCN(c3ccccc3Cl)CC2)cc1 -6.11%, Fc1ccccc1-c1cc2cc3c(cc2cn1)OCO3 -10%, CCN(CC(=O)Nc1ccc(OC)cc1)C(=O)CSCc1ccc(C)cc1 -0.391%, Cc1cccc(N(Cc2ccccc2)C(=O)c2cc(S(=O)(=O)N3CCOCC3)ccc2F)c1 3.15%, CCN(CC)S(=O)(=O)c1ccc(N2CCOCC2)c(NC(=O)C(C)Oc2ccc(F)cc2)c1 (stereo not drawn) 1.89%, CC1Sc2ccc(C(=O)NCc3ccccc3Cl)cc2NC1=O (stereo not drawn) -1.93%, O=C(O[C@@H]1[C@H](Cc2ccccc2)NS(=O)(=O)[C@H]2C[C@@H]3C=C[C@]12O3)c1ccccc1Br 7.63%, CC(C)(C)OC(=O)C[C@@H]1C/C=C\C[C@H](CC(=O)N[C@@H](CO)Cc2ccccc2)C(=O)N[C@H](Cc2ccccc2)COC1=O 1.23%, CN=C(Nc1cccc(S(=O)(=O)N2CCOCC2)c1)c1ccccc1 0.254%, Oc1ccccc1CN1CCN(C(c2ccccc2)c2ccccc2)CC1 10.3%, COc1ccc(-c2cc(=O)oc3cc(OC(C)C(=O)Nc4ccc(CN5CCOCC5)cc4)ccc23)cc1 (stereo not drawn) -12.9%, COc1ccc(CNC(=O)C[C@H]2C[C@H](C(=O)N3CCOCC3)[C@@]3(CCC4CCCC4)c4[nH]c5ccc(Cl)cc5c4CCN3C2=O)cc1OC 0.526%, CC(=O)Nc1ccc(SC[C@H](Cc2ccccc2)N2CC[C@@H](C)CCC2=O)cc1 -9.05%, O=C(COC(=O)COc1cccc(F)c1)NCC1CCCCC1 1.5%, O=C(NCc1ccccc1CN1CCCC1)C1CCN(S(=O)(=O)c2ccc(Cl)cc2)CC1 12.9%, Cc1cccc(NC(=O)c2ccc(S(=O)(=O)N(C)c3ccccc3)cc2)n1 2.05%, COc1ccc(NC(=O)CN2C(=O)COc3ccc(S(=O)(=O)N4CCOCC4)cc32)c(OC)c1 0.37%, Cc1ccc(CNC(=O)Cn2cnc3c(NCc4ccccc4)ncnc32)o1 -12.2%, COc1ccccc1N(C)S(=O)(=O)c1ccc(Cl)c(C(=O)Nc2ccncc2)c1 -16.4%, C[C@H]1COC(=O)[C@H](CC(=O)OC(C)(C)C)C/C=C\C[C@@H](CC(=O)N[C@H](CO)Cc2ccccc2)C(=O)N1 2.36%, Nc1cc(N)nc(SCC(=O)Nc2cccc(S(=O)(=O)N3CCCCC3)c2)n1 -9.58%, COc1ccc(S(=O)(=O)N2CCCCCC2)cc1NC(=O)Cc1ccc(OC)c(OC)c1 -14.2%, COC(=O)c1cc(C(=O)NC(C)C2CC3CCC2C3)cc([N+](=O)[O-])c1 (stereo not drawn) 5.53%, O=C(CN(Cc1ccc(Br)cc1)S(=O)(=O)c1ccccc1)NCc1ccncc1 -1.57%, Cc1ccc(C)c(N2CCN(C(=O)CCc3nc(-c4cccc(C(F)(F)F)c4)no3)CC2)c1 -1.43%
